The whole screen tested about 5,500 compounds, of which about 2,000 (36%) were called active. About 18% were inconclusive and are not listed. Cut-off read from the data, not from the text of the source: active = normalized growth mostly below about 0.91 (no sharp cut-off); inconclusive = no clear call, values can overlap the other calls; inactive = mostly above about 0.92. This is one part of the list.
Assay: chemical genetic growth profiling, strain panel (AID 1159580);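 note: tested at 20 µM; growth read once vehicle control cultures reached saturation at 30 °C; 1 = growth at the plate median or of vehicle wells; lower values mean less growth of the strain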
Settings: S. cerevisiae deletion strains, growth OD

Measured: normalized growth

COc1ccc(OC)c(C(=O)c2cc(OC)c(OC)c(OC)c2)c1
inactive: locus YAL013W, strain DEP1, stronger effect = lower value 0.999 | locus YBR229C, strain ROT2, stronger effect = lower value 1.02 | locus YDL101C, strain DUN1, stronger effect = lower value 1 | locus YDR150W, strain NUM1, stronger effect = lower value 1.01 | locus YEL061C, strain CIN8, stronger effect = lower value 1.05 | locus YGR078C, strain PAC10, stronger effect = lower value 1 | locus YHR030C, strain SLT2, stronger effect = lower value 0.93 | locus YHR087W, strain rtc3, stronger effect = lower value 1.06 | locus YJL187C, strain SWE1, stronger effect = lower value 1.01 | locus YJR043C, strain POL32, stronger effect = lower value 1.02 | locus YJR075W, strain HOC1, stronger effect = lower value 1.03 | locus YKL190W, strain CNB1, stronger effect = lower value 1.03 | locus YLR058C, strain SHM2 (second series), stronger effect = lower value 1.01 | locus YLR085C, strain ARP6, stronger effect = lower value 0.999 | locus YML094W, strain GIM5, stronger effect = lower value 0.982 | locus YMR219W, strain ESC1, stronger effect = lower value 1.01 | locus YMR263W, strain SAP30, stronger effect = lower value 1.01 | locus YNL153C, strain GIM3, stronger effect = lower value 1.01 | locus YNL298W, strain CLA4 (second series), stronger effect = lower value 1.01 | locus YNL322C, strain KRE1, stronger effect = lower value 0.995 | locus YNR030W, strain Alg12, stronger effect = lower value 1.01 | locus YOL006C, strain TOP1, stronger effect = lower value 0.973 | locus YPL055C, strain LGE1, stronger effect = lower value 1.01 | locus YPL241C, strain CIN2, stronger effect = lower value 0.986 | locus YPR135W, strain CTF4, stronger effect = lower value 1.06
active: locus YLR039C, strain RIC1, stronger effect = lower value 0.753 | locus YLR262C, strain YPT6, stronger effect = lower value 0.69

Source: PubChem BioAssay AID1159580 (chemical genetic matrix, 2015)
